Bioassay records from PubChem.
Sampled rows, rich in hits. Any-hit rate of the full collection: about 2.9%.
Candida biofilm = clotrimazole potentiators killing Candida biofilms, primary screen, with clotrimazole, Alamar Blue; C. albicans biofilm + clotrimazole; 85,000 compounds, 0.14% hits; AID 834, 2007; inhibition, % at 6 µM;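 active = inhibition above 20%; inactive = inhibition below 20%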;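 note: preformed 24 hr biofilms exposed to compound for 48 hr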
E-sel TNF inh = E-selectin induction blockers in HUVEC – imaging, immunofluorescence, high content, primary screen. HUVEC TNFa-induced E-selectin immunofluorescence. inhibition, % at 2 µM. 120,000 compounds, 0.71% hits. AID 1246, 2008;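 active = inhibition above the batch mean plus 3 SD, and confirmed as a hit on visual image review, cut at about 43% in these data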
ERa coact pot = enhancers of ERα–SRC-1 coactivator binding, primary screen, biochemical, TR-FRET, ERα LBD, low estradiol; Estrogen receptor (Homo sapiens), P03372; TR-FRET ERalpha-LBD/SRC-Cy5 coactivator binding, 2 h; 100 = basal binding, no effect; coactivator binding (% of control), % at 25.6 µM; 86,000 compounds, 1.3% hits; AID 639, 2007; in the data active = activity above about 200%;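 note: binding measured in presence of low estradiol as agonist stimulus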
Target sequence (P03372 whole entry, looked up, the tested form may be a part): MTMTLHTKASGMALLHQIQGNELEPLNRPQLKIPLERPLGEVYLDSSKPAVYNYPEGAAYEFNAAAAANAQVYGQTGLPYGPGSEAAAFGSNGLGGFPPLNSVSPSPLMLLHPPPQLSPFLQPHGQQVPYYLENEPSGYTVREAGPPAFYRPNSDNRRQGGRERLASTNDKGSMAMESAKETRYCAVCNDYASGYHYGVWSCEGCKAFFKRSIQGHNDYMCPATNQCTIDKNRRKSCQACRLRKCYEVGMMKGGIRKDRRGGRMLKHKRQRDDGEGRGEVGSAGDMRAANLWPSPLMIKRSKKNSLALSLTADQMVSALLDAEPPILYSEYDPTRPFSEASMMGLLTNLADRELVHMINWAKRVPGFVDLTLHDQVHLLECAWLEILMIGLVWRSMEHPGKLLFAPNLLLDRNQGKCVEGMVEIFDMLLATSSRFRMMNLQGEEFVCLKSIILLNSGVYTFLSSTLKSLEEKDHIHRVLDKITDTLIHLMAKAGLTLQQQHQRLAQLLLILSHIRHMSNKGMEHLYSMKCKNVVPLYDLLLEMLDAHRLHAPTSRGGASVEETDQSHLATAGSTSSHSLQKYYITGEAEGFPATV
cytoskel mod = modifiers of F-actin cytoskeleton organization, primary screen, imaging, HUVEC, phalloidin staining, high-content imaging; 91,000 compounds, 0.18% hits; AID 836, 2007; inhibition, % at 2 µM; HUVEC TNFa F-actin phalloidin imaging;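 active = inhibition above the batch mean plus 3 SD and confirmed as a hit by visual image inspection, cut at about 30% in these data, passing the limit was not always enough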
ERb SRC1 inh = inhibitors of ERβ-SRC1 coactivator interaction, primary screen, biochemical, TR-FRET, ERβ LBD, SRC-1 peptide; Estrogen receptor beta (Homo sapiens), Q92731; TR-FRET ER-beta LBD / SRC1-Cy5 peptide binding; receptor agonist-loaded with 1 µM estradiol; inhibition, % at 25.6 µM; 86,000 compounds, 1.3% hits; AID 633, 2007;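 active = compounds whose percent inhibition of the receptor-coactivator binding signal exceeds about 50% in the single-dose screen, limit read from the data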
ERa SRC1 inh = ERα–SRC-1 coactivator interaction inhibitors, primary screen, biochemical, TR-FRET, ERα LBD, estradiol-bound; Estrogen receptor (Homo sapiens), P03372; 86,000 compounds, 1.7% hits; AID 629, 2007; TR-FRET ER-alpha LBD / SRC-1 peptide; inhibition, % at 25.6 µM; in the data active = inhibition above about 50%
Numbers stand for hits; – = inactive; · = no result given; [ ] = remark or other dose.

SMILES | Candida biofilm | E-sel TNF inh | ERa coact pot | cytoskel mod | ERb SRC1 inh | ERa SRC1 inh
CCOC(=O)N1CCC(N2Cc3cccc(C(=O)N4CCN(C5CCCCC5)CC4)c3C2=O)CC1 | – | – | – | – | – | –
O=C(N/C(=C\c1ccc(Br)cc1)C(=O)N1CCCC1)c1ccccc1F | · | – | · | · | · | ·
CC[n+]1c(/C=C2\C=C(C)CC(C)(C)C2)sc2ccccc21 | · | – | · | – | · | ·
Clc1ccc(-c2nnc3sc(Cc4cccs4)nn23)c(Cl)c1 | – | · | – | – | – | –
O=c1[nH]c2ccc(S(=O)(=O)NCc3ccccc3)cc2[nH]1 | · | – | · | · | · | ·
c1csc(Cc2nn3c(-c4n[nH]c5c4CCC5)nnc3s2)c1 | – | · | – | – | 62 | 87[fluorescence artefact?]
Cc1ccc(C(=O)c2c(NC(=O)c3ccccc3C)sc(C)c2C)cc1 | · | 99.9 | · | – | · | ·
O=C(CSc1nc2ccc(NC(=O)CSc3nnnn3Cc3ccccc3)cc2s1)Nc1ccccc1 | · | – | – | – | – | –
CCC(CC)c1nnc(NC(=O)CCNC(=O)c2ccccc2Cl)s1 | · | – | · | · | · | ·
Cc1cccn2c(=O)c3cc(C(=O)Nc4ccc(N(C)C)cc4)n(C)c3nc12 | – | · | – | · | 62[fluorescence artefact?] | 96[fluorescence artefact?]
N#CC(C#N)=C/C(C#N)=C(/N)N1CCN(c2ccc(Cl)cc2)CC1 | · | 97 | · | – | · | ·
CCOc1cccc2cc(-c3cn4cc(C)ccc4n3)c(=O)oc12 | – | – | – | · | 50 | 81
COc1ccc(Cc2nnc(-c3cccc(C)c3)o2)cc1OC | 24 | – | – | · | – | –
COc1cc(-c2nc(-c3ccccc3)c(-c3cccs3)[nH]2)cc(OC)c1O | – | – | – | · | – | –
CCCCCCC1NC(C(=O)O)CS1 (stereo not given) | · | – | · | – | · | ·
O=C(Cn1nnc(-c2ccc(N3CCOCC3)cc2)n1)OC1CCCCC1 | · | – | 208 | – | – | –
CSCCC(NC(N)=O)C(=O)Nc1cccc(C#N)c1 (stereo not given) | · | – | · | · | · | ·
Cc1ccc(NC(=O)CSc2nnc(Cn3c(=O)sc4ccccc43)n2C)cc1Cl | – | – | 360 | · | – | –
O=S1(=O)CCN(C(CCO)c2cccc(C(F)(F)F)c2)CC1 (stereo not given) | · | 95 | · | · | · | ·
Cc1cccc2c(Cl)cc(=O)[nH]c12 | – | – | – | – | – | –
COc1cccc(CNCC(O)(c2ccc(Cl)cc2)c2ccc(Cl)cc2)c1 | · | – | · | – | · | ·
O=C1C2CCCN2C(c2ccccc2)N1c1cccc(Cl)c1 (stereo not given) | – | – | – | – | – | –
CC(OC(=O)c1ccco1)C(=O)NC1CCCCC1 (stereo not given) | – | 86 | – | – | – | –
Cc1oc(-c2ccc(Cl)cc2)cc1-c1nn2c(-c3ccoc3C)nnc2s1 | – | – | – | – | 64[fluorescence artefact?] | 79
Cn1c(SCC(=O)Nc2cccc(F)c2)nnc1-c1cc2ccccc2o1 | – | – | 688[fluorescence artefact?] | – | – | –
SMILES | Candida biofilm | E-sel TNF inh | ERa coact pot | cytoskel mod | ERb SRC1 inh | ERa SRC1 inh
C=CCNc1sc(C(=O)c2ccc(C)cc2)c(N)c1C#N | – | – | – | – | – | –
O=C(Nc1cccnc1)c1ccc(C(=O)Nc2cccnc2)cc1 | · | – | · | · | · | ·
O=C(Nc1cccnc1)c1c(F)c(F)c(F)c(F)c1F | 23 | – | – | – | – | –
C=CCn1c(=O)[nH]c2cc(C(=O)N3CCN(c4ccc(C(C)=O)cc4)CC3)ccc2c1=O | – | – | – | – | – | 68
Cc1ccc(S(=O)(=O)Cc2ccc(C(=O)N3CCc4ccccc4C3)o2)cc1 | – | · | – | – | 76.4 | 78.5[fluorescence artefact?]
O=S1(=O)CCC(NC(=S)N2CCCCCC2)C1 (stereo not given) | · | 70 | · | · | · | ·
CCN1CCN(C(=O)c2oc(=O)c3ccccc3c2-c2ccc(C)cc2)CC1 | – | – | – | · | – | –
CC(C)CNC(=O)c1c(N)n(/N=C/c2ccccn2)c2nc3ccccc3nc12 | – | – | 228.2[fluorescence artefact?] | – | – | 69.2
O=C(COC(=O)COc1ccc(Nc2ccccc2)cc1)NCc1ccco1 | – | · | – | – | 52[fluorescence artefact?] | –
Cc1nn(CC(=O)c2cccc(Cl)c2)c(C)c1[N+](=O)[O-] | · | – | · | · | · | ·
Cc1cccc(Nc2nnc(SCC(=O)c3ccc(Br)s3)s2)c1C | · | – | · | · | · | ·
C=CCNc1sc(C(=O)c2ccccc2)c(N)c1C#N | – | – | – | – | – | 97[fluorescence artefact?]
N#Cc1c(N)nc(SCc2ccccc2)c(C#N)c1-c1ccco1 | – | · | 213.2 | – | – | –
Cn1c(SC2=CS(=O)(=O)c3ccccc32)nc2ccccc21 | – | 62 | – | – | – | –
CCCCNC(=O)c1onc(CSc2cccc(C)c2)c1C(=O)O | · | – | · | – | · | ·
O=C(COC(=O)c1cccnc1SCC(=O)NCc1ccccc1)NCc1ccccc1 | – | – | 252[fluorescence artefact?] | – | – | –
Cc1ccccc1CC1(CO)CCCN(Cc2nc(-c3cccs3)oc2C)C1 (stereo not given) | · | – | · | · | · | ·
Cc1ccccc1NC(=O)CCC(=O)OCC(=O)c1ccc(-c2ccccc2)cc1 | · | – | · | – | · | ·
NC1=CC(=O)c2cccc3cccc1c23 | – | · | – | · | 76[fluorescence artefact?] | 86[fluorescence artefact?]
COc1ccc2cc(CCN3C(=O)c4ccccc4C3=O)c(=O)[nH]c2c1 | · | – | · | · | · | ·
CC(CCCC(C)(C)O)NCCO (stereo not given) | – | · | – | – | – | –
CCCCNC(=O)c1c(N)n(/N=C/c2ccccn2)c2nc3ccccc3nc12 | · | · | · | – | · | ·
O=C(O)c1ccccc1C1=Nc2ccc(O)cc2Oc2cc(O)ccc21 | – | · | – | – | 62[fluorescence artefact?] | –
COC(=O)Cn1c2ccc(OC)cc2c2nc3ccccc3nc21 | – | · | – | – | – | –
C=CCn1c(O)c(C(CC)=NCc2cccnc2)c(=O)[nH]c1=O | – | · | – | – | 50 | –
C=CCn1c(SCC(=O)Nc2cccnc2Cl)nnc1-c1ccccc1F | · | – | · | · | · | ·
COc1cccc(C(=O)Nc2nc(-c3ccc(S(=O)(=O)N4CCOCC4)cc3)cs2)c1 | – | – | 463[fluorescence artefact?] | – | – | –
Cc1cc(C)cc(NC(=O)N2CCC(c3nc4ccccc4o3)CC2)c1 | – | – | 680[fluorescence artefact?] | – | – | –
CSc1nc(C)c(Cl)c(C)c1C#N | – | · | – | · | – | –
O=C(O)C1CCCCC1C(=O)NCCCc1ccccc1 (stereo not given) | – | – | 268 | – | – | –
